Eight compounds from PubChem BioAssay (Tox21) can be followed below.

Where “and” joins values, the source holds several entries; their conditions need not be identical. Equal values may be shown once. Inconclusive results are not listed. Where a structure was tested more than once in an assay, its records may differ in their call. Calls of active or inactive are those of the source. Unless noted, calls come from the whole dose curve; as a rule, active = well fitted curve in the direction sought with a large enough effect in the repeat runs; inconclusive = weak or mixed curves; inactive = no such curve, though single readings can be large; an effect the other way counts as inactive or inconclusive.

A short description of assay [1]: qHTS assay to identify small molecule antagonists of the estrogen related receptor (ERR) signaling pathway from Tox21 library - cell viability counter screen (AID 1224834). Note: nearly all actives have a fitted effect of over 30% in size. The gist of the method:
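After 17.5 h of compound exposure at 37 C, ERR cells are incubated with CellTiter-Fluor for 30 min and fluorescence intensity serves as the viability measure.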

Assay [2] addresses Luciferin 4-monooxygenase (Photinus pyralis) (UniProt P08659). The assay can be described thus: qHTS assay to identify small molecule inhibitors of firefly luciferase (AID 1224835). Note: nearly all actives have a fitted effect of over 25% in size. Note: potency is the fitted concentration of half-maximal effect. The gist of the method: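 Biochemical qHTS: compounds run as interplate titrations against purified firefly enzyme, with D-luciferin and ATP each at its KM concentration. Light output recorded by CCD imaging.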

Assay [3] is described as follows: qHTS assay to identify small molecule agonists of the constitutive androstane receptor (CAR) signaling pathway - cell viability counter screen (AID 1224836). Note: series mostly up to about 92 µM; nearly all actives have a fitted effect of over 45% in size. The gist of the method:
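HepG2 cells stably carrying hCAR and a CYP2B6-2.2kb reporter were plated 4 h, then given compounds at 15 concentrations plus PK11195 (final 0.75 uM). After 23 h at 37 C, viability was read by CellTiter-Fluor fluorescence.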
A general note: qHTS replaces the single test concentration by a dilution series.

The nature of assay [4]: qHTS assay to identify small molecule antagonists of the constitutive androstane receptor (CAR) signaling pathway - cell viability counter screen (AID 1224837). Note: series mostly up to about 92 µM; nearly all actives have a fitted effect of over 45% in size. Summed up:
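Counter screen run in HepG2-CYP2B6-hCAR cells: 4 hr settle, compound titration (15 concentrations) with 50 nM CITCO, 23 hr at 37 C/5% CO2, CellTiter-Fluor fluorescence.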

In assay [5] the target is Nuclear receptor subfamily 1 group I member 3 (Homo sapiens) (UniProt Q14994). Kind of assay: qHTS assay to identify small molecule agonists of the constitutive androstane receptor (CAR) signaling pathway (AID 1224839). For activation: series mostly up to about 92 µM. Note: nearly all actives have a fitted effect of over 15% in size. Note: potency is the fitted concentration of half-maximal effect. The gist of the method: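 HepG2 cells stably expressing hCAR and a CYP2B6-2.2kb luciferase reporter were treated with compounds at 15 concentrations plus 0.75 uM PK11195 (final) for 24 h at 37 C; luminescence was read after ONE-Glo addition.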

A short description of assay [6]: qHTS assay to identify small molecule antagonists of the estrogen related receptor signaling pathway with the pleiotropic PPARgamma coactivator (PGC) from Tox21 10K library - cell viability counter screen (AID 1224840; active = well fitted cell-killing curve with a large enough effect in the repeat runs, not every such curve was filed as active; note: nearly all actives have a fitted effect of over 40% in size). The gist of the method: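 Following seeding of 2,000 PGC/ERR cells/well and 6 hours' incubation, test compounds were delivered in DMSO. The plates then sat 17.5 hours at 37 C before a fluorogenic live-cell protease reagent (CellTiter-Fluor) was read after 30 min.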

For assay [7], the target named is Thyrotropin receptor (Homo sapiens) (UniProt P16473). Kind of assay: qHTS assay to identify small molecule agonists of the thyroid stimulating hormone receptor (TSHR) signaling pathway (AID 1224843; calls by dose curve; note: nearly all actives have a fitted effect of over 45% in size). The gist of the method:
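TSHR-HEK293 cells in agonist mode, 30 min room-temperature step, then cAMP measured by competitive HTRF (cAMP-d2 with anti-cAMP cryptate) after 1 h at room temperature. Tested at 15 concentrations in triplicate.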

Assay [8] in a line: qHTS assay to identify small molecule agonists of the hypoxia (HIF-1) signaling pathway - cell viability counter screen (AID 1224844; calls by dose curve; note: nearly all actives have a fitted effect of over 50% in size). Summed up:
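Cells (HRE-bla ME-180, 2,000 per well) sat 5 hrs at 37C, got compound for 17 hrs, were read for CCF4-AM FRET, and were finally lysed with CellTiter-Glo for a 30 min room-temperature luminescence read.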

The nature of assay [9]: qHTS assay to identify small molecule agonists of H2AX (AID 1224845; active = well fitted activation curve with a large enough effect in the signal ratio in the repeat runs, not every such curve was filed as active; the % refers to the signal ratio; note: potency is the fitted concentration of half-maximal effect). The gist of the method: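 Wild-type CHO-K1 cells, plated overnight, exposed 3hr at 37C to 15 concentrations (0.76% DMSO final). Lysed, then HTRF anti-pH2AX (S139) cryptate and anti-H2AX-d2 antibodies, 24 hr room temperature; 665/620 nm emission read.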
A short description of assay [10]: qHTS assay to identify small molecule agonists of the hypoxia (HIF-1) signaling pathway (AID 1224846; active = well fitted activation curve with a large enough effect in the signal ratio in the repeat runs, not every such curve was filed as active; the % refers to the signal ratio). The gist of the method: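 A low-serum medium (0.5% dialyzed FBS) holding 2,000 HRE-bla ME-180 cells per well is preincubated for 5 hrs, dosed with compounds by pintool, and kept a further 17 hrs at 37C, 5% CO2 before CCF4-AM FRET detection of beta-lactamase.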

The nature of assay [11]: qHTS assay to identify small molecule agonists of H2AX - cell viability counter screen (AID 1224847; calls by dose curve; note: top concentration of the series differs between compounds; nearly all actives have a fitted effect of over 30% in size). The gist of the method: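 Wild-type CHO-K1 cells (10% FBS medium) were plated overnight at 37C, exposed to compounds at 15 concentrations for 3 hr at 37C (0.76% DMSO final), and viability was read as CellTiter-Glo luminescence after 30 min at room temperature.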
Assay [12] is described as follows: qHTS RealTime-Glo MT Cell Viability Assay in HepG2 cells - 24 hour (AID 1224867). Note: nearly all actives have a fitted effect of over 50% in size. The gist of the method: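 Luminescence read-out: viable HepG2 cells reduce a prosubstrate to a NanoLuc substrate, giving a signal proportional to live cell number. Reads taken at 0, 8, 16, 24, 32 and 40 h of compound exposure at 37 C.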
A short description of assay [13]: qHTS RealTime-Glo MT Cell Viability Assay in HEK293 cells - 32 hour (AID 1224868). Note: nearly all actives have a fitted effect of over 50% in size. Note: potency is the fitted concentration of half-maximal effect. Summed up:
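Nonlytic real-time viability readout: viable cells convert prosubstrate to NanoLuc substrate, giving luminescence proportional to live cell number. HEK293, 600 cells/well, compound added after 5 h, continuous culture at 37 C.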

The nature of assay [14]: A CellTox Green Cytotoxicity Assay to monitor cytotoxicity in HEK293 cells - 0 hour (AID 1224869). Note: nearly all actives have a fitted effect of over 50% in size. The gist of the method: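 Fluorescence intensity, read at 0, 8, 16, 24, 32 and 40 h of compound treatment, reflected dye binding to DNA of dead HEK293 cells; compounds (23 nL, DMSO) were added 5 h after plating cells with reagent.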
Assay [15] has as its target Nuclear receptor subfamily 1 group I member 3 (Homo sapiens) (UniProt Q14994). Kind of assay: qHTS assay to identify small molecule antagonists of the constitutive androstane receptor (CAR) signaling pathway (AID 1224838). Note: nearly all actives have a fitted effect of over 40% in size. The gist of the method: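 Cell line: HepG2 double-stable for hCAR and CYP2B6-2.2kb reporter. Agonist: CITCO, 50 nM final. Compounds: 15 concentrations, 24 h, 37 C. Detection: ONE-Glo luminescence.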

Assay [16] is described as follows: qHTS assay to identify small molecule antagonists of the estrogen related receptor signaling pathway with the pleiotropic PPARgamma coactivator (PGC) from Tox21 10K library (AID 1224841; call rule not given here). Summed up: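 qHTS antagonist format: PGC/ERR cells, 2k/well, compound in DMSO by pin transfer after 6 h attachment, 18 h treatment at 37 C, One-Glo luminescence read at 30 min.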

Assay [17] can be described thus: qHTS assay to identify small molecule agonists of the estrogen related receptor signaling pathway with the pleiotropic PPARgamma coactivator (PGC) from Tox21 10K library (AID 1224842). Note: nearly all actives have a fitted effect of over 15% in size. Summed up: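 PGC/ERR reporter cell line, 2,000 cells per well, incubated 6 h at 37 C before 23 nL compound in DMSO was added. After 18 h at 37 C, One-Glo luminescence read following 30 min at room temperature.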

Assay [18] can be described thus: qHTS assay to identify small molecule antagonists of the estrogen related receptor (ERR) signaling pathway from Tox21 library (AID 1224848). Note: nearly all actives have a fitted effect of over 50% in size. Summed up: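 ERR reporter cell line (from NTP) seeded 2,000 cells/well, rested 6 h at 37 C/5% CO2, then pin-dosed with compounds in DMSO. After 18 h at 37 C, ONE-Glo added; luminescence read after 30 min at room temperature.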

Sequence of Nuclear receptor subfamily 1 group I member 3 (Homo sapiens) (Q14994 whole entry, looked up): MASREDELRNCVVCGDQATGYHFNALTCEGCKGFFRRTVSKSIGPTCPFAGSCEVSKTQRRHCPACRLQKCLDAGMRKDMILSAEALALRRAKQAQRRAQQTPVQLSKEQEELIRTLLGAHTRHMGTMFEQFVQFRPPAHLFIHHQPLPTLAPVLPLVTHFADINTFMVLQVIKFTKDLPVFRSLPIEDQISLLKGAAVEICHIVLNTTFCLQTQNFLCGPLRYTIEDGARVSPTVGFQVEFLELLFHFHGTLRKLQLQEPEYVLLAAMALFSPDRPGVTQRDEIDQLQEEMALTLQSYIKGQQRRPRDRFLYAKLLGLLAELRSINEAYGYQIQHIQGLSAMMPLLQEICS
Sequence of Luciferin 4-monooxygenase (Photinus pyralis) (P08659 whole entry, looked up): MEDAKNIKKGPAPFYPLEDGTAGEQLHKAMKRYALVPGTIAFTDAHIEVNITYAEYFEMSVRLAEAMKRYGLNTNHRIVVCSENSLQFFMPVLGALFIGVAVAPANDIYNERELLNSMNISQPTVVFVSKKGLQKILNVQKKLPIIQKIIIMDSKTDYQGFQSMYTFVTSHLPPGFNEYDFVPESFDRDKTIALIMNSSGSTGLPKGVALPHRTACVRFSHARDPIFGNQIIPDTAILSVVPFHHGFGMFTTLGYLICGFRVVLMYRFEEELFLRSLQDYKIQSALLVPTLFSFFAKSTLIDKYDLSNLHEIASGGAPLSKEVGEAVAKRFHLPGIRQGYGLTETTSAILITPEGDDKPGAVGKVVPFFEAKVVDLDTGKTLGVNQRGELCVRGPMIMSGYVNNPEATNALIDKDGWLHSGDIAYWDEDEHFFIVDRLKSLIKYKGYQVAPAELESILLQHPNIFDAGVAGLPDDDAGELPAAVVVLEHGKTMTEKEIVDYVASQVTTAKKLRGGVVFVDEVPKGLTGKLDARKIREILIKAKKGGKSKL
Sequence of Thyrotropin receptor (Homo sapiens) (P16473 whole entry, looked up): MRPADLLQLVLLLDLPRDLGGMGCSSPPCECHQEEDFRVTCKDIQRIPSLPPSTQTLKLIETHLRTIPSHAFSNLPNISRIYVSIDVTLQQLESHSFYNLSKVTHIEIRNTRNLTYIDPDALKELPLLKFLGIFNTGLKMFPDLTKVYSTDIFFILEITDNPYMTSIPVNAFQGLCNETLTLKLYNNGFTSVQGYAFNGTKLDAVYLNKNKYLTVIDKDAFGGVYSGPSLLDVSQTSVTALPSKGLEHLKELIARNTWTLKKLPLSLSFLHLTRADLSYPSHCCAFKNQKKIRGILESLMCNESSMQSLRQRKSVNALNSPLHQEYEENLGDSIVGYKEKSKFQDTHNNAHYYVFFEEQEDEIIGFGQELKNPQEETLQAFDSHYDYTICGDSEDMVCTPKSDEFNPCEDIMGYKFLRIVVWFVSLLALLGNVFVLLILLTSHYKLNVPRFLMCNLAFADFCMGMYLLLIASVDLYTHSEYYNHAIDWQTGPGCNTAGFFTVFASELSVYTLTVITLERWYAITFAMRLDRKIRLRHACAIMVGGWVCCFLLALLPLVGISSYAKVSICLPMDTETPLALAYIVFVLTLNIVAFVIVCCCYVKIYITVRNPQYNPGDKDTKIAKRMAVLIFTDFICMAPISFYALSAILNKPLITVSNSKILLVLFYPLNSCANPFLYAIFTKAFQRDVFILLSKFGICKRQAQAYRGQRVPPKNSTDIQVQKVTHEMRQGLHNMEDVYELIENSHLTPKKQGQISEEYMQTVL

For `CC1(C)CC(N=C=O)CC(C)(CN=C=O)C1` (stereo not given), the Potency entry in assay [1], in assay [2], in assay [3], in assay [4], in [5] and in assay [6] was “inactive” each time. For the same compound, the Potency result in assay [7], in [8], in [9], in assay [11], in [12] and in assay [13] was “inactive” in each case. Besides, the Potency result in [14] is “inactive”. Further, the compound was classed as inactive in assay [10].
For `CCCCC/C=C\C/C=C\CCCCCCCC(=O)OC`, the Potency result in assay [1], in assay [2], in [3], in [4], in assay [15] and in assay [5] was “inactive” each time. Further, the Potency result in assay [6], in [7], in assay [8], in assay [9], in assay [11] and in [12] was “inactive” each time. Besides, the Potency entry in assay [13] and in [14] was “inactive” throughout. Further, in assay [10], the call was inactive.
As for `Cc1ccc(C)c(C)c1`, the Potency entry in assay [1], in assay [2], in assay [3], in assay [4], in assay [15] and in assay [5] was “inactive” in each case. Also, the Potency entry in [6], in [7], in assay [8], in [9], in assay [11] and in [12] was “inactive” each time. The Potency entry in assay [13] and in assay [14] was “inactive” in each case. Also, the call in assay [10] was inactive.
As to `O=Nc1ccc(O)cc1`, the Potency result in [1], in assay [2], in assay [3], in [4], in [15] and in assay [5] was “inactive” each time. Also, the Potency entry in assay [6], in assay [7], in assay [8], in [11], in [12] and in assay [13] was “inactive” in each case. For the same compound, the result in assay [10] was inactive.
For `OC[C@@H](O)[C@H](O)[C@H](O)[C@@H](O)CO`, the Potency result in assay [1], in [2], in assay [3], in [4], in [6] and in assay [16] was “inactive” in each case. Also, the Potency result in assay [17], in [7], in [8], in [9], in assay [11] and in assay [18] was “inactive” in each case. Further, the Potency entry in assay [12], in [13] and in [14] was “inactive” each time. Further, in assay [10], the outcome was inactive.
In the case of `O=C(O)c1ccc([N+](=O)[O-])cc1`, the Potency result in assay [1], in [2], in assay [3], in assay [4], in [15] and in assay [5] was “inactive” in each case. For the same compound, the Potency entry in [6], in [8], in assay [9], in [11], in [12] and in assay [13] was “inactive” in each case. Besides, the call in [10] was inactive.
In the case of `CNC[C@H](O)[C@@H](O)[C@H](O)[C@H](O)CO`, the Potency result in assay [1], in assay [2], in assay [3], in assay [4], in assay [15] and in assay [5] was “inactive” throughout. The Potency entry in assay [6], in assay [7], in [8], in assay [9], in assay [11] and in assay [12] was “inactive” each time. Also, the Potency entry in assay [13] and in assay [14] was “inactive” in each case.
Take `Oc1ccc(OCc2ccccc2)cc1`: the Potency entry in assay [1], in assay [3], in assay [4], in assay [15], in assay [6] and in assay [7] was “inactive” in each case. In addition, the Potency entry in [8], in assay [11], in assay [12] and in [14] was “inactive” in each case. For the same compound, the Potency was 31.1 µM (active) and 17.4 µM (active) in assay [2]; 23.8 µM (active) in assay [5]; 22.1 µM (active) and inactive in assay [9]; 1.07 µM (active) and inactive in assay [13]. Also, in assay [10], the call was inactive.
